Inconclusive results are not listed. Activity calls are given as the source filed them. The call rests on the fitted dose curve; in most records, active means well fitted curve in the direction sought with a large enough effect; inconclusive means small, poorly fitted or top-dose-only effect, or another doubt; inactive means no such curve, though single readings can be large; an effect the other way counts as inactive or inconclusive.
Key:
[1] = qHTS of pediatric cancer cell lines to identify multiple opportunities for drug repurposing: Primary screen for SJ-GBM2 cells (AID 1347091); further: potency means the concentration at half of the fitted maximal effect
Outline: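 Eight- or eleven-point concentration series, 48 h treatment at 37 degrees C in growth media; readout CellTiter-Glo luminescence. Potency and efficacy were taken from the concentration-response curves.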

[2] = qHTS of pediatric cancer cell lines to identify multiple opportunities for drug repurposing: Primary screen for A673 cells (AID 1347092); further: nearly all actives have a fitted effect of over 45% in size; further: potency means the concentration at half of the fitted maximal effect
Outline: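 Luminescence from CellTiter-Glo, taken after 15 min at room temperature, served as the proxy for metabolically active cells following 48 h treatment. Both potency and efficacy were taken from curves fitted to the titration data.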

[3] = qHTS of pediatric cancer cell lines to identify multiple opportunities for drug repurposing: Primary screen for SK-N-MC cells (AID 1347093); further: potency means the concentration at half of the fitted maximal effect
Outline: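 Metabolically active cells were quantified by ATP-dependent luminescence (CellTiter-Glo, 15 min at room temperature) following 48 h treatment. Cells had been plated at 500-1,000 per well and settled for 5 h beforehand.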

[4] = qHTS of pediatric cancer cell lines to identify multiple opportunities for drug repurposing: Primary screen for BT-37 cells (AID 1347094); further: potency means the concentration at half of the fitted maximal effect
Outline: (§1)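 Phenotypic viability qHTS, 48 h compound exposure, CellTiter-Glo luminescence read-out; multi-concentration dosing so that potency and efficacy derive directly from the primary screen's curves.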

[5] = qHTS of pediatric cancer cell lines to identify multiple opportunities for drug repurposing: Primary screen for NB-EBc1 cells (AID 1347095); further: potency means the concentration at half of the fitted maximal effect
Outline: as §1

[6] = qHTS of pediatric cancer cell lines to identify multiple opportunities for drug repurposing: Primary screen for U-2 OS cells (AID 1347096); further: nearly all actives have a fitted effect of over 50% in size
Outline: (§2)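 Cells (500-1,000/well) in growth media were settled 5 h at 37 degrees C, then given compounds for 48 h. Viability was read as CellTiter-Glo luminescence. Primary runs used MIPE at 11 points (0.78 nM-46 µM) and NPC at 8 points (0.59 nM-46 µM); follow-ups used 11 points.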

[7] = qHTS of pediatric cancer cell lines to identify multiple opportunities for drug repurposing: Primary screen for SK-N-SH cells (AID 1347098); further: nearly all actives have a fitted effect of over 65% in size; further: potency means the concentration at half of the fitted maximal effect
Outline: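 Cells (500-1,000/well) rested 5 h, then received compounds for 48 h; metabolically active cells were measured by CellTiter-Glo luminescence. Final concentrations spanned up to 46 µM (MIPE, 11-point) or 0.59 nM-46 µM (NPC, 8-point) in primary screens, 11-point in follow-ups.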

[8] = qHTS of pediatric cancer cell lines to identify multiple opportunities for drug repurposing: Primary screen for NB1643 cells (AID 1347099); further: nearly all actives have a fitted effect of over 50% in size; further: potency means the concentration at half of the fitted maximal effect
Outline: as §1

[9] = qHTS of pediatric cancer cell lines to identify multiple opportunities for drug repurposing: Primary screen for LAN-5 cells (AID 1347100); further: potency means the concentration at half of the fitted maximal effect
Outline: as §2

[10] = qHTS of pediatric cancer cell lines to identify multiple opportunities for drug repurposing: Primary screen for Saos-2 cells (AID 1347097); further: potency means the concentration at half of the fitted maximal effect; nearly all actives have a fitted effect of over 40% in size
Outline: as §1

Measured: Potency

COc1cc(C(=O)NC2CCN(C)CC2)ccc1Nc1ncc2c(n1)N(C1CCCC1)CCC(=O)N2C(C)C
inactive: [6]
active: [1] 2350 nM | [2] 2960 nM | [3] 1180 nM | [4] 2430 nM | [5] 662 nM | [7] 6070 nM | [8] 3720 nM | [9] 1180 nM

Cc1[nH]c(C=C2C(=O)Nc3ccccc32)c(C)c1CCC(=O)O
active: [1] 935 nM | [2] 1180 nM | [3] 590 nM | [4] 863 nM | [5] 148 nM | [10] 3320 nM | [7] 541 nM | [8] 3320 nM

O=C(Nc1cc2cc[nH]c2cn1)c1ccccc1
active: [1] 14800 nM | [2] 7430 nM | [3] 11800 nM | [4] 7690 nM | [5] 13200 nM | [10] 11800 nM | [7] 19200 nM | [8] 14800 nM | [9] 14800 nM

COc1cccc2c1C(=O)c1c(O)c3c(c(O)c1C2=O)C[C@@](O)(C(=O)CO)C[C@H]3O[C@H]1C[C@H](N)[C@H](O)[C@H](C)O1
active: [1] 52.6 nM | [2] 235 nM | [3] 105 nM | [4] 122 nM | [5] 46.9 nM | [7] 242 nM | [8] 526 nM

CC(C)NC[C@@H](C(=O)N1CCN(c2ncnc3c2[C@H](C)C[C@H]3O)CC1)c1ccc(Cl)cc1
active: [1] 3320 nM | [2] 11800 nM | [3] 132 nM | [4] 4320 nM | [5] 833 nM | [10] 6620 nM | [7] 12100 nM | [8] 3320 nM | [9] 2960 nM

COc1ccc(C[C@@H](C)[C@@H](C)Cc2ccc(OC)c(OC)c2)cc1OC
inactive: [7]
active: [1] 418 nM | [2] 935 nM | [3] 833 nM | [4] 968 nM | [5] 118 nM | [10] 1050 nM | [9] 187 nM

COc1ccc(C=Cc2cc(OC)c(OC)c(OC)c2)cc1NC(=O)[C@H](N)CO
active: [1] 1 nM | [2] 9.3 nM | [3] 11.8 nM | [4] 17.2 nM | [5] 1 nM | [10] 10.5 nM | [9] 13.2 nM
inactive: [7]

Nc1cccc2c1C(=O)N(C1CCC(=O)NC1=O)C2=O (stereo unspecified)
not listed: [10]
inactive: all other assays above

C=CCNc1c(O)cc2c(O)c1C[C@@H](C)C[C@H](OC)[C@@H](O)[C@@H](C)C=C(C)[C@H](OC(N)=O)[C@@H](OC)C=CC=C(C)C(=O)N2
active: [1] 526 nM | [2] 935 nM | [3] 1180 nM | [4] 217 nM | [5] 1320 nM | [7] 3040 nM | [8] 1480 nM

COc1ccc([C@@H]2CNC(=O)C2)cc1OC1CCCC1
active: [2] 743 nM | [3] 469 nM | [4] 27300 nM | [7] 3040 nM | [8] 1320 nM
inactive: [1] | [5] | [6] | [9]

CNC(=O)Nc1ccc(-c2nc(N3CC4CCC(C3)O4)c3cnn(C4CCC5(CC4)OCCO5)c3n2)cc1
active: [1] 29.6 nM | [2] 372 nM | [3] 2.6 nM | [4] 30.6 nM | [5] 132 nM | [10] 209 nM | [9] 6620 nM
inactive: [8]

N#Cc1c(NC(=O)c2cccc3ccccc23)sc2c1CCCC2
active: [1] 332 nM | [2] 235 nM | [3] 235 nM | [4] 1090 nM | [5] 332 nM | [10] 132 nM | [8] 4690 nM

CCCNC(=O)[C@H]1O[C@H]1C(=O)N[C@H](C(=O)N1CCC[C@@H]1C(=O)OC)C(C)CC (stereo partly specified)
active: [1] 23500 nM | [2] 2350 nM | [3] 2640 nM | [4] 17200 nM | [5] 16600 nM | [10] 2960 nM | [9] 10500 nM

CCNC(=O)Nc1ccc(-c2nc3c(c(N4CCOC[C@H]4C)n2)CCN(C2COC2)C3)cc1
active: [1] 743 nM | [2] 1480 nM | [3] 209 nM | [4] 1720 nM | [5] 1180 nM | [10] 4690 nM | [7] 17100 nM

COc1ccc2c(c1OC)C(=O)OC2[C@H]1c2c(cc3c(c2OC)OCO3)CCN1C (stereo partly specified)
active: [1] 132 nM | [2] 74.3 nM | [3] 83.3 nM | [4] 611 nM | [5] 372 nM | [10] 235 nM | [8] 1180 nM

COC(=O)[C@@H]1CC2=CC(=O)CC[C@]2(C)[C@@]23O[C@@H]2C[C@@]2(C)[C@H](CC[C@@]24CCC(=O)O4)[C@@H]13
not listed: [10]
inactive: all other assays above

CN1CCCN(C(=O)c2cccc(-c3ccc(C=C4C(=O)Nc5ccc(Cl)cc54)o3)c2)CC1
active: [1] 16600 nM | [2] 18700 nM | [3] 14800 nM | [4] 6850 nM | [5] 3320 nM | [10] 23500 nM | [8] 5900 nM | [9] 2090 nM

COc1cc(N2CCC(C(N)=O)CC2)ccc1Nc1nc(N)c(Cl)c(Nc2ccccc2S(=O)(=O)C(C)C)n1
inactive: [1] | [4] | [6]
active: [2] 1180 nM | [3] 132 nM | [5] 743 nM | [8] 526 nM | [9] 235 nM

C=C1CCC2[C@](C)(CO)C(O)CC[C@]2(C)C1CC=C1C(=O)OCC1O (stereo partly specified)
not listed: [10]
inactive: all other assays above

Cc1ccc2nc(NCCN)c3ncc(C)n3c2c1
active: [1] 11800 nM | [2] 1870 nM | [3] 1660 nM | [4] 24300 nM | [5] 7430 nM | [10] 14800 nM | [7] 6810 nM | [8] 5900 nM

COc1ccc(CCC(=O)c2c(O)cc(O[C@@H]3O[C@H](CO)[C@@H](O)[C@H](O)[C@@H]3O[C@@H]3O[C@@H](C)[C@H](O)[C@@H](O)[C@@H]3O)cc2O)cc1O
active: [2] 9350 nM | [3] 3320 nM | [7] 13600 nM | [8] 13200 nM
not listed: [10]
inactive: all other assays above

C[C@]12CC[C@@H]3c4ccc(O)cc4CC[C@H]3[C@H]1CC[C@H]2O
active: [1] 16600 nM | [2] 2960 nM | [3] 10500 nM | [4] 27300 nM | [5] 9350 nM | [10] 16600 nM | [8] 4180 nM | [9] 9350 nM

Cn1cc(C=CC(=O)c2cccc(F)c2)cc1C=CC(=O)NO
inactive: [1] | [4] | [5] | [6]
active: [2] 9350 nM | [3] 2960 nM | [7] 24100 nM | [8] 4690 nM

CC(=O)O[C@]1(C(C)=O)CC[C@H]2[C@@H]3C=C(C)C4=CC(=O)CC[C@]4(C)[C@@H]3CC[C@@]21C
active: [1] 14800 nM | [2] 2350 nM | [3] 2090 nM | [4] 4320 nM | [5] 2350 nM | [10] 11800 nM | [7] 3040 nM | [8] 2640 nM | [9] 5900 nM

C=CCNC1=C2C[C@@H](C)C[C@H](OC)[C@@H](O)[C@@H](C)C=C(C)[C@H](OC(N)=O)[C@@H](OC)C=CC=C(C)C(=O)NC(=CC1=O)C2=O
active: [1] 590 nM | [2] 1480 nM | [3] 1660 nM | [4] 193 nM | [5] 1480 nM | [10] 1660 nM | [7] 2410 nM | [8] 1480 nM

Oc1cc(-c2nc(-c3ccccc3)[nH]c2-c2ccncc2)ccc1Cl
active: [1] 4690 nM | [2] 1480 nM | [3] 662 nM | [4] 3850 nM | [5] 3720 nM | [7] 19200 nM | [8] 18700 nM | [9] 16600 nM

C[C@H](NCc1ccc2c(c1)nc(NC(=O)c1ccc(-c3cn[nH]c3)s1)n2CCc1ccccc1)C(C)(C)C
active: [1] 1050 nM | [2] 743 nM | [3] 1660 nM | [4] 1370 nM | [5] 1870 nM | [10] 1180 nM | [7] 3040 nM | [8] 1180 nM | [9] 833 nM

NC(=O)N1CCC(CC(=O)N2CCC([C@H]3c4ncc(Br)cc4CCc4cc(Cl)cc(Br)c43)CC2)CC1
active: [1] 16600 nM | [2] 14800 nM | [3] 14800 nM | [4] 19300 nM | [5] 13200 nM | [10] 18700 nM | [8] 14800 nM | [9] 7430 nM

CCCCCCCCc1ccc(CCC(N)(CO)CO)cc1
active: [1] 14800 nM | [2] 4690 nM | [3] 1870 nM | [4] 21700 nM | [10] 18700 nM | [7] 34100 nM | [8] 18700 nM | [9] 26400 nM

COc1cc2c(cc1O)CCC1C2CC[C@@]2(C)C1CC[C@@H]2O (stereo partly specified)
active: [1] 833 nM | [2] 3720 nM | [3] 6620 nM | [5] 526 nM | [10] 1050 nM
inactive: [6] | [9]

COc1ccc(C(C)=O)c(O)c1
active: [2] 2960 nM | [3] 37.2 nM | [10] 1660 nM
not listed: [4] | [8]
inactive: all other assays above

From PubChem BioAssay (NCATS)
